From PubChem BioAssay (EPA / NIEHS)
“And” between values parts separate entries of the source, which are not always exact repeats. Identical values can stand only once. The source made the active and inactive calls. The calls were made as follows: active = hit-call score of the fitted dose curve at least 0.9, where 1 is the maximum; inactive = score below 0.9.

Experiment: BSK_KF3CT_SRB: Viability Assessment in the BioMAP Diversity Plus: KF3CT Assay (AID 2283069);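 also: fitted for both signal gain and loss against DMSO baseline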
Settings: primary human keratinocytes with fibroblasts
Protocol: BSK_KF3CT is a cell-based, multiplexed-readout assay that uses keratinocytes and foreskin fibroblasts, a human skin primary cell co-culture, with measurements taken at 24 hours after chemical dosing in a 96-well plate.BSK_KF3CT_SRB is an assay component measured in the BSK_KF3CT assay. It measures 0.1% sulforhodamine related to cell death using Sulforhodamine staining technology.Data from the assay component BSK_KF3CT_SRB was analyzed into 1 assay endpoint. This assay endpoint, BSK_KF3CT_SRB, was analyzed with bidirectional fitting relative to DMSO as the negative control and baseline of activity. Using a type of viability reporter, gain or loss-of-signal activity can be used to understand changes in the signaling. Furthermore, this assay endpoint can be referred to as a primary readout, because this assay has produced multiple assay endpoints where this one serves a signaling function. To generalize the intended target to other relatable targets, this assay endpoint is annotated to the cell morphology intended target family, where the subfamily is cell conformation.
The levels of cell surface (or secreted, indicated by the prefix "s") biomarker endpoints were measured by ELISA. Overt cytotoxicity to cells in confluent adherent cultures (all systems other than the BT system) was assessed by measuring total protein levels using sulforhodamine B (SRB) staining in parallel cultures at the time of biomarker measurements, indicated as SRB endpoints. For proliferation assays for adherent cell types, individual cell types are cultured at sub-confluence and relative cell numbers quantified by SRB staining at time points optimized for each system (48 h: 3C and CASM3C systems; 72 h: BT and HDF3CGF systems; 96 h: SAg system). SRB was performed by staining cells with 0.1% SRB after fixation with 10% TCA and reading wells at 560 nm.Viability and proliferation of PBMC (T cells) was quantified by Alamar Blue reduction for the SAg and BT systems. For PBMC viability (referred to as PBMC Cytotoxicity within the assay endpoint names), cells were plated (75,000/well in a 96-well plate) and then chemical samples added for 1 h before addition of activators, SEB and TSST-1 (20 ng/mL final concentration each). Cells were incubated for 90 h. Then, Alamar Blue (20 uL/well) (Invitrogen, Cat DAL1100) was added for 6 h, and the plates were read with a fluorescence microplate reader at 546/580 nm (excitation/emission). For PBMC proliferation, cells were plated and activated as above but incubated for only 16 h prior to addition of Alamar Blue. Plates were read after 6 h.
In the case of `c1cc2c3c(cccc3c1)CC2`, the outcome is reported as “inactive”. In the case of `OCC(F)(F)OC(F)(F)C(F)(F)OC(F)(F)C(F)(F)OC(F)(F)CO`, the outcome is reported as “inactive”. For `C=CC(=O)OCC(CC)(COC(=O)C=C)COC(=O)C=C`, the AC50 was 3.15 µM (active). For `CC(Cc1ccc(OCC(=O)O)cc1)NCC(O)c1csc(C(F)(F)F)n1` (stereo not given), the outcome was “inactive”. For `CCCCN(CCCC)N=O`, the outcome was “inactive”. In the case of `COP(=O)(CCC(=O)NCO)OC`, the outcome is reported as “inactive”. In the case of `O=P1(N(CCCl)CCCl)NCCCO1` (stereo not given), the outcome is reported as “inactive”. For `FC(F)(F)C(F)(C(F)(F)F)C(F)(F)C(F)(F)CC1CO1` (stereo not given), the outcome was “inactive”. For `CSC(C)(C)C=NO`, the outcome was “inactive”. For `CC(Cl)(Cl)C(=O)O`, the outcome was “inactive”. In the case of `ClC(Cl)(Cl)c1ccccc1`, the outcome is reported as “inactive”. With `Cc1cccc(N)c1` the outcome was “inactive”. In the case of `COCCOCCO`, the outcome is reported as “inactive”. For `[N-]=[N+]=[N-]`, the outcome was “inactive”. In the case of `O=C(O)C(Cl)Cl`, the outcome is reported as “inactive”. In the case of `O=P(Oc1ccccc1)(Oc1ccccc1)Oc1ccccc1`, the outcome is reported as “inactive”. With `CCOP(=S)(NC(C)C)Oc1ccccc1C(=O)OC(C)C` (stereo not given) the outcome was “inactive”. With `CC(Cl)CN(C)C` (stereo not given) the outcome was “inactive”. In the case of `CCCCN(CCCC)SN(C)C(=O)Oc1cccc2c1OC(C)(C)C2`, the outcome is reported as “inactive”. With `COP(=O)(O)OC` the outcome was “inactive”. For `CC(C)(C)c1ccccc1OP(=O)(Oc1ccccc1)Oc1ccccc1`, the outcome was “inactive”. For `O=C(O)C(F)(F)OC(F)(F)C(F)(F)OC(F)(F)F`, the outcome was “inactive”. With `Nc1ccc([N+](=O)[O-])cc1Cl` the outcome was “inactive”. With `O=P(OCC(Br)CBr)(OCC(Br)CBr)OCC(Br)CBr` (stereo not given) the outcome was “inactive”. With `O=C(O)C(F)(F)C(F)(F)C(=O)O` the outcome was “inactive”. In the case of `OCC(F)(F)OC(F)(F)C(F)(F)OC(F)(F)C(F)(F)OC(F)(F)F`, the AC50 is reported as 48.3 µM (active) and 48.1 µM (active). With `CCCCOCCOP(=O)(OCCOCCCC)OCCOCCCC` the outcome was “inactive”. With `OCC(F)(F)OC(F)(F)C(F)(F)OC(F)(F)CO` the outcome was “inactive”. In the case of `CCCN(CCC)c1c([N+](=O)[O-])cc(C(C)C)cc1[N+](=O)[O-]`, the outcome is reported as “inactive”. In the case of `CCOP(=S)(OCC)SCSCC`, the outcome is reported as “inactive”. In the case of `CCOP(=S)(Oc1ccc([N+](=O)[O-])cc1)c1ccccc1` (stereo not given), the outcome is reported as “inactive”. In the case of `CCOP(=S)(OCC)SCS(=O)(=O)CC`, the outcome is reported as “inactive”. With `O=C(O)C(F)(OC(F)(F)C(F)(F)C(F)(F)F)C(F)(F)F` (stereo not given) the outcome was “inactive”. For `Cc1ccc([N+](=O)[O-])cc1C`, the outcome was “inactive”. In the case of `O=C(O)C1C(C(=O)O)C2(Cl)C(Cl)=C(Cl)C1(Cl)C2(Cl)Cl` (stereo not given), the outcome is reported as “inactive”. For `NC(=O)C(F)(F)C(F)(F)F`, the outcome was “inactive”. In the case of `c1nc[nH]n1`, the outcome is reported as “inactive”. With `O=S1(=O)OCC2C(CO1)C1(Cl)C(Cl)=C(Cl)C2(Cl)C1(Cl)Cl` (stereo not given) the outcome was “inactive”. For `Cc1ccc(N)cc1N`, the outcome was “inactive”. In the case of `O=c1ssc(Cl)c1Cl`, the AC50 is reported as 2.83 µM (active).
